Assay results: PubChem BioAssay (NCATS)
Records with an inconclusive call do not appear. Calls of active or inactive are those of the source. The call rests on the fitted dose curve; in most records, active means well fitted inhibition curve with a large enough effect; inconclusive means small, poorly fitted or top-dose-only effect; inactive means flat fitted curve, though single readings scatter. *1 amine or outer side, *2 acyl side, *3 side chain or, on linkers, in order; H or OH if unused. Where a SMILES comes first, the peptide text is derived from it. [ ]: non-standard residue; d: D form. Ala(indol-2-yl) = N[C@@H](Cc1cc2ccccc2[nH]1)C(=O)O; X5 = CC(CC(O[*:1])C(=O)[*:2])C(=O)O; NMeV = CN[CH](C(=O)O)C(C)C; NMeA = CN[CH](C)C(=O)O; Aib = CC(C)(N)C(=O)O; βAla = NCCC(=O)O

target: Calcium and integrin-binding protein 1 (Homo sapiens) (UniProt Q99828); test: Primary qHTS for Identification of Calcium Integrin Binding Protein 1 (CIB1) Competitor (AID 1508620); conditions: CIB1-GST / FITC-alphaIIb peptide fluorescence polarization; series mostly up to 114 µM; activity change, negative = inhibition: at the top concentration;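 further: GST tagged CIB1 binding a fluorescein labelled alphaIIb integrin peptide tracer; top concentration of the series differs between compounds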
Excerpt: Assay Provider: Ulhas P. Naik, PhD Sidney Kimmel Medical College Thomas Jefferson University, Philadelphia, PA Primary function of platelets is to maintain hemostasis. At the site of vascular injury, platelets adhere to adhesive proteins such as collagen and von Willebrand factor. Adherent platelets are activated and generate soluble platelet agonists such as thrombin, ADP and thromboxane A2. Following exposure of circulating platelets to these agonists, results in platelet shape change, granule secretion and activation of platelet integrin alphaIIb-beta3. Ligand binding to activated integrin alphaIIb-beta3 triggers outside-in signaling, leading to platelet aggregation, stabilization of platelet plug, and clot retraction. Upon atherosclerotic plaque rupture also causes platelet plug formation, which underlies a number of cardiovascular diseases such as myocardial infraction and stroke. A number of anti-platelet drugs such as aspirin, clopidogrel, prasugrel, vorapaxar, and eptifibatide are currently available to prevent the thrombotic complications. However, these anti-platelet agents have several limitations including inherent variability in individual responses, developing resistance, and serious bleeding side effects. For these reasons they are not suitable for long-term protection. Based on the experiences with current anti-platelet drugs, it appears that the most useful therapeutic approach is to intersect the secondary responses such as integrin outside-in signaling or recruitment of platelets by TxA2 and secreted ADP. Compounds, which can largely preserve the primary hemostatic function of platelets but inhibit secondary response will be most desired therapeutic agents for treatment of cardiovascular disease. CIB1 is a calcium integrin binding protein, which specifically interact with the alphaIIb subunit of integrin alphaIIb-beta3. Binding of CIB1 to alphaIIb regulates the outside-in signaling in platelets, which is needed for thrombus stabilization and thrombus growth. […] Therefore, we propose that discovery of a small molecule that can prevent the association of CIB1 and alphaIIb-beta3 will be a potential anti-platelet agent that can block the thrombus formation without undue effect on hemostasis. Reference: [1] Naik MU, Nigam A, Manrai P, et al. CIB1 deficiency results in impaired thrombosis: the potential role of CIB1 in outside-in signaling through integrin alpha IIb beta 3. J Thromb Haemost.
PROTOCOL TABLES SEQUENCE No. (1, 2, 3, etc.); […] (e.g., Cells, Incubation, Reagent, etc.); VALUE and DESCRIPTION. 1; Reagent; 3 uL; Protein or buffer (4/3x) 2; Compound; 46 nL; Control inhibitor / compound library 3; Time; 15 min; Room temperature incubation 4; Reagent; 1 uL; Fluorescent labeled peptide (4x) 5; Time; 1000 rpm; Centrifuge 6; Time; 15 min; Room temperature incubation 7; Detection; Ex 480/ Em 540; ViewLux Fluorescence Read NOTES (numbers refer to sequence above) 1; Protein Mixture: C1B1-GST (final concentrations of 1 uM). […] 3; Room temperature incubation. 4; Fluorescent Labeled Peptide: FITC-aIIb (final concentration of 100 nM). Sequence of alphaIIb peptide: Acetyl-[…]-FITC (purity is 95.83%). 5; Centrifuge 1000 rpm (164 g) for 15 seconds. 6; Room temperature incubation. 7; ViewLux Fluorescent Polization Read: excitation = 480(20) / emission = 540(25) S and P; FITC Dichroic mirror.
On the % scale 0 is the no-effect control and ±100 the full control effect.

Chain of Calcium and integrin-binding protein 1 (Homo sapiens) (Q99828 whole entry, looked up): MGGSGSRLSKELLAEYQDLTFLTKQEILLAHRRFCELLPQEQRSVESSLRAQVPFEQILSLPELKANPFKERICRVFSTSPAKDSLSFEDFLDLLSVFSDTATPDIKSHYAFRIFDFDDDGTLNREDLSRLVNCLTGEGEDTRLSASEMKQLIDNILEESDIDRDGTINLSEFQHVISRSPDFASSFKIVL

Row | Compound | activity change, negative = inhibition
1 | CCOC(=O)c1ccc(-c2ccc(OC(=O)N(C)Cc3cccc(-c4ccncc4)c3)cc2)cc1 | 0.759% (inactive)
2 | C=C(C)C(=O)O[C@H]1[C@@H]2[C@H](C)C(=O)O[C@@H]2C[C@@H](C)[C@@H]2C=CC(=O)[C@]21C | -5.8% [at 57.7 µM] (inactive)
3 | Cc1c(N2C(=O)[C@@H]3[C@H](O)CCN3C2=O)ccc(C#N)c1Cl | 4.65% (inactive)
4 | Cc1ccc(Cn2nc(C(=O)N[C@@H]3C(C)(C)[C@@H]4CC[C@@]3(C)C4)cc2-c2ccc(Cl)c(C)c2)cc1 | -0.162% (inactive)
5 | COC1(C[S@@](=O)c2ccccc2)CCN(CCc2c[nH]c3ccc(F)cc23)CC1 | 1.85% (inactive)
6 | CCCCCn1cc(C(=O)C2C(C)(C)C2(C)C)c2ccccc21 | -6.07% (inactive)
7 | N#Cc1cn([C@@H]2O[C@H](CO)[C@H](O)[C@@H]2O)c2ncnc(N)c12 | -3.18% (inactive)
8 | CC(=O)O[C@@H]1[C@H]2CC[C@H]3[C@@](C)(O)[C@@H]4C[C@H](O)C(C)(C)[C@@]4(O)[C@H](O)C[C@@]13C[C@@]2(C)O | -0.642% [at 57.7 µM] (inactive)
9 | COC1CC(O[C@H]2CC[C@@]3(C)C(CCC4C3CC[C@]3(C)[C@@H](C5=CC(=O)OC5)CC[C@]43O)C2)OC(C)C1O (stereo not given in full) | 0.57% [at 57.7 µM] (inactive)
10 | C[C@H]1O[C@@H](n2cnc3c(N)ncnc32)C[C@@H]1O | 2.99% (inactive)
11 | O=C1N[C@@H](Cc2ccccc2)CN2CCCC[C@@H]12 | -10.6% (inactive)
12 | C[C@H]1CN(Cc2ccc(CC(=O)N3CCC(Nc4cccc(F)c4)CC3)cc2)CCN1 | 2.86% (inactive)
13 | CCCCn1cc(C(=O)c2cccc3ccccc23)c2ccccc21 | -0.188% (inactive)
14 | CC(=O)OC[C@]12C[C@H](O)C(C)=C[C@H]1O[C@@H]1[C@H](O)[C@@H](OC(C)=O)[C@@]2(C)[C@]12CO2 | -2.75% [at 57.7 µM] (inactive)
15 | COC1CC(O[C@H]2CC[C@]3(C=O)C4CC[C@]5(C)[C@@H](C6=CC(=O)OC6)CC[C@]5(O)[C@@H]4CC[C@@H]3C2)OC(C)C1O[C@@H]1O[C@H](CO)[C@@H](O[C@@H]2O[C@H](CO)[C@@H](O)[C@H](O)[C@H]2O)[C@H](O)[C@H]1O (stereo not given in full) | -4.28% [at 30.2 µM] (inactive)
16 | CC(C)(NC(=O)[C@@H](N)Cc1ccc(O)cc1)C(=O)N[C@@H](Cc1cc2ccccc2[nH]1)C(=O)N[C@@H](Cc1ccccc1)C(=O)O (H-Y[Aib][Ala(indol-2-yl)]F-OH) | 3.77% [at 30.2 µM] (inactive)
17 | CCCCN1[C@@H]2CC[C@H]1CC(OC(c1ccc(F)cc1)c1ccc(F)cc1)C2 (stereo not given in full) | -8.72% (inactive)
18 | Cc1c(N[C@@H](c2nnc(-c3ccc(C#N)cc3)o2)[C@H](C)O)ccc(C#N)c1Cl | -1.27% (inactive)
19 | CC(=O)O[C@H]1C(=O)[C@]2(C)C(O)C[C@H]3OC[C@@]3(OC(C)=O)[C@H]2[C@H](OC(=O)c2ccccc2)[C@]2(O)C[C@H](O)C(C)=C1C2(C)C (stereo not given in full) | 5.06% [at 30.2 µM] (inactive)
20 | CO[C@H]1[C@H](O)[C@H](O[C@H]2CC[C@]3(C=O)C4CC[C@]5(C)[C@H](C6=CC(=O)OC6)CC[C@]5(O)C4CC[C@@H]3C2)O[C@@H](C)[C@@H]1O (stereo not given in full) | 0.46% [at 57.7 µM] (inactive)

Row | Compound | activity change, negative = inhibition
21 | C=C1[C@@H](O)[C@]2(O)OC[C@]34C2[C@]2(C)C(C[C@H]3OC(=O)[C@H](O)[C@@]14O)C(C)=CC(=O)[C@H]2O (stereo not given in full) | 0% [at 57.7 µM] (inactive)
22 | CN1C[C@@H]2CN(c3ccc(-c4ccccc4)nn3)C[C@@H]2C1 | 2.18% (inactive)
23 | C=CC(C)(C)C12C=C(O)C(=O)N3/C(=C\c4cnc[nH]4)C(=O)NC31N(OC)c1ccccc12 (stereo not given) | -4.14% [at 57.7 µM] (inactive)
24 | CCC1NC(=O)C2C(Cl)C(Cl)CN2C(=O)C(CC)NC(=O)CC(c2ccccc2)NC(=O)C(CO)NC1=O (stereo not given) | -16.6% [at 57.7 µM] (inactive)
25 | COc1cc(C(=O)N2CC[C@@H](O)[C@@H](N)C2)cc2nc(-c3cc4ccccc4n3CC3CC3)n(C)c12 | 0.184% [at 57.7 µM] (inactive)
26 | CCCCCCC1C(=O)O[C@H](C)[C@H](NC(=O)c2cccc(NC=O)c2O)C(=O)O[C@@H](C)[C@@H]1OC(=O)CC(C)C (stereo not given in full) | -1.19% (inactive)
27 | Cc1ccc(-n2nccn2)c(C(=O)N2CCN(c3nc4cc(Cl)ccc4o3)CCC2C)c1 (stereo not given) | 0% (inactive)
28 | CCC(C)C1NC(=O)C2CCCN2C(=O)C(CC(C)C(=O)O)OC(=O)CCNC(=O)C(C)N(C)C(=O)C(C(C)C)N(C)C1=O (stereo not given) (cyclo([X5]PI[NMeV][NMeA][βAla]); configuration not given here) | -1.6% [at 30.2 µM] (inactive)
29 | COc1ccc(C23CCC(=O)C=C2N(C)CC3)cc1OC (stereo not given) | 2.41% (inactive)
30 | C=C1C(=O)CC2OC2(C)CC2OC(=O)C(=C)C2C(O)C1OC(=O)/C(C)=C\C (stereo not given) | -16.7% [at 57.7 µM] (inactive)
31 | C[C@]12CC[C@H](O)CC1=CC[C@@H]1C2CC[C@]2(C)[C@@H](C3=CC(=O)OC3)CC[C@]12O (stereo not given in full) | 5.17% [at 57.7 µM] (inactive)
32 | CN1C2CCC1CC(OC(=O)N1Cc3ccccc3NC1=O)C2 (stereo not given) | 2.85% (inactive)
33 | CC[C@@H]1/C=C/C=C/C[C@H](C)C(O)[C@](C)(O)C(=O)[C@H](C)C(O)[C@H](C)C(=O)[C@H](C)[C@@H](O)[C@H](C)/C=C/C(=O)O[C@H]2[C@@H](C)[C@@H](CC1)O[C@]1(O[C@H](C[C@H](C)O)[C@H](C)CC1=O)[C@@H]2C (stereo not given in full) | 2.74% [at 30.2 µM] (inactive)
34 | C[C@@H]1O[C@@H](O[C@H]2CC[C@@]3(C)C(CC[C@@H]4C3CC[C@]3(C)[C@@H](C5=CC(=O)OC5)CC[C@]43O)C2)[C@H](O)[C@H](O)[C@H]1O (stereo not given in full) | -6.91% [at 57.7 µM] (inactive)
35 | COc1cc(O)c2c(c1)CCC[C@@H](O)[C@H](O)C(=O)/C=C\C[C@H](C)OC2=O | -10.7% [at 57.7 µM] (inactive)
36 | C[C@]12CC[C@H](O)C[C@H]1CC[C@@H]1[C@@H]2[C@H](O)C(=O)[C@]2(C)[C@@H](c3ccc(=O)oc3)CC[C@]12O | -8.8% (inactive)
37 | CNc1ccc2oc(C[C@H]3O[C@@]4(CC[C@H]3C)O[C@H](C(C)C(=O)c3ccc[nH]3)[C@H](C)C[C@H]4C)nc2c1C(=O)O (stereo not given in full) | -11.5% (inactive)
38 | C[C@H](Nc1ncnc2nc[nH]c12)c1nc2ccc(F)cc2c(=O)n1-c1ccccc1 | 4.59% (inactive)
39 | CN1C(=O)CN=C(c2ccccc2Cl)c2cc(Cl)ccc21 | -2.5% (inactive)
40 | CC(=O)O[C@H]1CN2CCC1CC2 | 1.96% (inactive)
